# Rows were chosen to be rich in hits. Some 3.4% of all compounds tested hit in one or more screens of this group.
# NF-kB expr up – compounds increasing NF-kB expression in human neuronal cells | fold change at 12.5 µM | NF-kB reporter expression; hits give high values | actives 1.6% (n = 190,000); in the data active = fold change above about 3.3
# hgDAF12 agonist – activates the H. glycines DAF-12 receptor ligand-binding domain | HEK293 GAL4-hgDAF12 UAS-luciferase reporter, agonist luminescence; normalized to butyrate control | activation, % at 6.8 µM | actives 1.8% (n = 370,000) | AID 687014;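 active = activation above a cutoff set at the mean of all screened compounds plus 3 SD, cut at about 10% in these data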;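 note: 0% = DMSO wells and 100% = sodium butyrate wells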
# ssDAF-12 act – S. stercoralis DAF-12 activation, primary screen; HEK293 ssDAF-12/GRIP1 lit1-tk-luc reporter, luminescence; % of 3 µM dafachronic acid response; activation, % at 6.8 µM; actives 1% (n = 370,000); AID 652126;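 active = activation above the mean over all tested compounds plus 3 SD, cut at about 0.9% in these data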;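 note: 0% = DMSO-only wells and 100% = 3 µM delta7-dafachronic acid wells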
# APP 5'UTR act – APP 5'UTR luciferase reporter activation; actives 1% (n = 190,000); activation, % at 2 µM; SH-SY5Y APP 5'UTR luciferase reporter, luminescence; zero percent = DMSO vehicle wells; AID 1276;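 active = activation above a set limit, based on mean plus 3 SD of controls, cut at about 140% in these data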
# hcDAF12 agonist – activators of H. contortus DAF-12 nuclear receptor. AID 652067. HEK293 hcDAF-12 lit1-tk-luc reporter, luminescence; 0% DMSO, 100% Δ7-dafachronic acid. activation, % at 6.8 µM. actives 1.4% (n = 370,000);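 active = activation above the mean of all tested compounds plus 3 SD, cut at about 5.5% in these data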;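 note: 100% = response to 3 µM Δ7-dafachronic acid high control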
# LXR ag – activates human LXR-beta, counter-screen for hcDAF-12 agonists; HEK293 Gal4-LXR tk-luc reporter, luminescence, 24 h; normalized: DMSO 0%, positive control 100%; activation, % at 6.8 µM; AID 743027; 3,400 tested, under 10 active; shares compounds with hcDAF12 agonist;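 active = mean percent activation of the reporter above a cutoff set as the average over tested compounds plus their standard deviation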
# Target sequence (P55055 whole entry, looked up, the tested form may be a part): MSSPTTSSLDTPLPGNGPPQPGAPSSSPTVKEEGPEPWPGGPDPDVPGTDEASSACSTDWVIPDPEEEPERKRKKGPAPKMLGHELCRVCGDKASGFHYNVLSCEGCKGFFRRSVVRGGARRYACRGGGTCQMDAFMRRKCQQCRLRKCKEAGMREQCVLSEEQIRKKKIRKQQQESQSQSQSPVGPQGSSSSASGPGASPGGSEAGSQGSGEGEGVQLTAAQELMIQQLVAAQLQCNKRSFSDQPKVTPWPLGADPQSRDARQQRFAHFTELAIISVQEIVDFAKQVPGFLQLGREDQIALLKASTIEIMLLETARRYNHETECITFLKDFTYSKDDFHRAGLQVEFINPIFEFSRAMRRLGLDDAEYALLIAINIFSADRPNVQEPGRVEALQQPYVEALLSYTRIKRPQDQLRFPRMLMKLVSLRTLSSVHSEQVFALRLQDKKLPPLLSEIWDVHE
# hcDAF12 conf – hcDAF-12 agonism, confirmation assay; shares compounds with hcDAF12 agonist; HEK293 hcDAF-12 lit1-tk-luc reporter, luminescence; % of Δ7-dafachronic acid response; activation, % at 6.8 µM; actives 61% (n = 3,400); AID 743032;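 active = mean activation across triplicate tests above the threshold derived from the earlier primary screen, cut at about 5.5% in these data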;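 note: 0% = DMSO only wells and 100% = 3 µM Δ7-dafachronic acid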
# * marks the source's active call; other numbers are inactive results; . = not tested or not shown.
SMILES,NF-kB expr up,hgDAF12 agonist,ssDAF-12 act,APP 5'UTR act,hcDAF12 agonist,LXR ag,hcDAF12 conf
CN(C)c1ccc(NC(=O)NC2CCCCN(Cc3cccc(Cl)c3)C2=O)cc1 (configuration not stated),.,1,-2,.,-1,.,.
CC(C)CNC(=O)C1CCN(Cc2ccc(OCc3ccccc3)cc2)CC1,1.4,8,0,39,7.1*,1,3
CCc1cccc(NC(=S)Nc2cccc3ccccc23)c1,.,2,0,.,7.4*,0,5.9*
CCc1ccc(-c2cn(C3CCCCC3)c(=S)[nH]2)cc1,1.3,7,0,23,11*,0,1
Cc1ccc(C(=O)Nc2cc(C(F)(F)F)ccc2-n2cncn2)o1,.,-3,-1,.,0,.,.
O=C(Nc1ccccc1)N1CCc2ccccc2C1,2.4,11*,0,82,6.8*,1,7.9*
COc1ccccc1C(=O)Nc1ccc2c(c1)OCO2,2.6,9,1.6*,91,8.0*,1,10*
COc1ccc2c(c1)N[C@@](CCNC=O)(c1[nH]c3ccccc3c1CCNC=O)C2=O,.,-2,-1,.,4,.,.
CN(C)C(=O)Cn1cc(S(=O)(=O)Cc2ccccc2)c2ccccc21,.,1,-1,.,6.6*,0,3
Cn1cccc1/C=C1\CCc2ccccc2C1=O,5.9*,10,0,167*,10*,1,11*
Cc1cccc(NC(=O)CSc2ncnc3sc4c(c23)CCCC4)c1,.,0,-1,.,-2,.,.
O=c1[nH][nH]cc1C=Nc1ccccc1Cl,1.1,6,-2,-3,-2,.,.
COc1ccc(/C(N)=N/OC(=O)c2cccs2)cc1,.,12*,4.4*,.,10*,1,4
O=C(Nc1nccs1)C1Cc2ccccc2CN1S(=O)(=O)c1ccc(F)cc1 (configuration not stated),1.6,12*,1,155*,11*,1,7.7*
O=C(NCc1ccccc1)O[C@H]1CC[C@@]23CCCN2C(=O)CCC[C@H]3C1,.,2,-2,.,-2,.,.
O=S1(=O)c2ccc(N3CCN(Cc4ccccc4F)CC3)cc2Oc2ccccc2CN1Cc1cn(Cc2cccc(F)c2)nn1,.,-2,-2,.,-1,.,.
CCCc1nc2ccc(Cl)cn2c1Cc1ccccc1,.,8,-1,.,2,.,.
Cn1c(NCCN2CCCC2)nc2cc(-c3ccccc3)sc2c1=O,.,0,0,.,0,.,.
Oc1ccccc1-c1nc(N2CCN(Cc3ccccc3)CC2)c2ccccc2n1,1.2,6,0,-9,8.5*,0,4
COC(=O)[C@]12C[C@H](CC(=O)N3CCN(C(=O)c4ccco4)CC3)C(=O)N(CCc3ccc(OC)c(OC)c3)C1=C[C@H](COCc1ccccc1)O[C@@H]2C,.,-2,-1,.,-1,.,.
Cc1cc2nc(-c3ccccc3)c(CC3CCCCC3)n2c(C)c1Br,.,4,0.9*,.,6.9*,0,3
Cc1ccc(-n2c(SCC(=O)Nc3ccc4c(c3)OCCO4)nnc2-c2cccnc2)cc1,.,1,-2,.,-3,.,.
O=C(CN1CCC(NC(=O)Nc2ccc(Cl)cc2)CC1)Nc1ccc2c(c1)OCCO2,.,3,-1,.,-3,.,.
[O-][n+]1c2ccccc2c2n1CCCN=C2c1ccc(Cl)cc1,.,3,1,.,8.0*,0,8.6*
COC(=O)[C@]12C[C@H](CC(=O)NCCc3ccccc3OC)C(=O)N(Cc3ccc(Cl)cc3Cl)C1=C[C@H](C1CCCC1)O[C@@H]2C,.,1,-1,.,-3,.,.
CC(C)(C)[C@H](NC(=O)c1cc(Cl)cc(Cl)c1)C(=O)N1CCC[C@H]1C(=O)N[C@H](C#N)CC(=O)O,.,-2,-1,.,0,.,.
